Laboratory results as given in publication PMC5540273 (PLoS ONE, 2017).

Experiments:
Details in all cases: concentration: 1 μM, replicates: in singlicate; n = 1
[1] = test system: TLK1
[2] = test system: TLK2
[3] = test system: TNIK
[4] = test system: TNK1
[5] = test system: TNK2
[6] = test system: TNNI3K
[7] = test system: T1, TRKA
T1 construct: gene NTRK1

[8] = test system: TRKB
[9] = test system: T2, TRKC
T2 construct: gene NTRK3

[10] = test system: TRPM6
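Note: KINOMEscan kinase panel screen.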

## COc1ccc(Nc2nccc(NCCNC(=O)Nc3cc(C)ccc3C)n2)cc1 [GSK1379899]
[1]
  %Inh: 0%
[2]
  %Inh: 0%
[3]
  %Inh: 0%
[4]
  %Inh: 0%
[5]
  %Inh: 0%
[6]
  %Inh: 0%
[7]
  %Inh: 3%
[8]
  %Inh: 0%
[9]
  %Inh: 7%
[10]
  %Inh: 0%

## Cn1cncc1-c1cc2c(Nc3ccc(OCc4ccccc4)cc3)ncnc2cn1 [GW281179]
[1]
  %Inh: 18%
[2]
  %Inh: 0%
[3]
  %Inh: 0%
[4]
  %Inh: 1%
[5]
  %Inh: 20%
[6]
  %Inh: 11%
[7]
  %Inh: 0%
[8]
  %Inh: 37%
[9]
  %Inh: 0%
[10]
  %Inh: 12%

## COc1ccc(Nc2nccc(N3CCC(NC(=O)c4cc5ccccc5s4)C3)n2)cc1 (centres unmarked) [GSK1379738]
[1]
  %Inh: 3%
[2]
  %Inh: 0%
[3]
  %Inh: 0%
[4]
  %Inh: 11%
[5]
  %Inh: 18%
[6]
  %Inh: 0%
[7]
  %Inh: 60%
[8]
  %Inh: 32%
[9]
  %Inh: 0%
[10]
  %Inh: 39%

## Cc1ccc(NC(=O)c2ccc(Cl)cc2)cc1-c1ccc(C(=O)Nc2ccncc2)cc1 [GSK1398467]
[1]
  %Inh: 8%
[2]
  %Inh: 3%
[3]
  %Inh: 0%
[4]
  %Inh: 9%
[5]
  %Inh: 25%
[6]
  %Inh: 21%
[7]
  %Inh: 0%
[8]
  %Inh: 0%
[9]
  %Inh: 25%
[10]
  %Inh: 19%

## CC(=O)c1c(C)c2cnc(Nc3ccc(N4CCNCC4)cn3)nc2n(C2CCCC2)c1=O
[1]
  %Inh: 0%
[2]
  %Inh: 0%
[3]
  %Inh: 0%
[4]
  %Inh: 0%
[5]
  %Inh: 7%
[6]
  %Inh: 0%
[7]
  %Inh: 0%
[8]
  %Inh: 0%
[9]
  %Inh: 0%
[10]
  %Inh: 0%

## CS(=O)(=O)CCNCc1nc(-c2ccc3ncnc(Nc4ccc(OCc5ccccc5)c(Cl)c4)c3c2)cs1.Cl [GW582764]
[1]
  %Inh: 0%
[2]
  %Inh: 0%
[3]
  %Inh: 0%
[4]
  %Inh: 4%
[5]
  %Inh: 14%
[6]
  %Inh: 0%
[7]
  %Inh: 0%
[8]
  %Inh: 41%
[9]
  %Inh: 54%
[10]
  %Inh: 0%

## Cc1ccc(NC(=O)Nc2ccccc2F)cc1-c1ccc(C(=O)Nc2ccncc2)cc1 [GSK1398477]
[1]
  %Inh: 6%
[2]
  %Inh: 0%
[3]
  %Inh: 10%
[4]
  %Inh: 10%
[5]
  %Inh: 34%
[6]
  %Inh: 53%
[7]
  %Inh: 10%
[8]
  %Inh: 0%
[9]
  %Inh: 0%
[10]
  %Inh: 21%

## CCn1c(-c2c(N)noc2C)nc2cnccc21 [SB-737856]
[1]
  %Inh: 0%
[2]
  %Inh: 0%
[3]
  %Inh: 0%
[4]
  %Inh: 0%
[5]
  %Inh: 22%
[6]
  %Inh: 6%
[7]
  %Inh: 0%
[8]
  %Inh: 0%
[9]
  %Inh: 0%
[10]
  %Inh: 0%

## COC(=O)C(NC(=O)NC1CCN(c2ccnc(Nc3ccc(F)cc3)n2)C1)c1ccccc1 (centres unmarked) [GSK1379712]
[1]
  %Inh: 14%
[2]
  %Inh: 6%
[3]
  %Inh: 17%
[4]
  %Inh: 0%
[5]
  %Inh: 0%
[6]
  %Inh: 24%
[7]
  %Inh: 51%
[8]
  %Inh: 6%
[9]
  %Inh: 29%
[10]
  %Inh: 44%

## COc1ccc(Nc2nccc(N3CCC(NC(=O)C(C)c4ccc(Cl)cc4)C3)n2)cc1 (centres unmarked) [GSK1379735]
[1]
  %Inh: 0%
[2]
  %Inh: 0%
[3]
  %Inh: 10%
[4]
  %Inh: 0%
[5]
  %Inh: 15%
[6]
  %Inh: 6%
[7]
  %Inh: 19%
[8]
  %Inh: 0%
[9]
  %Inh: 11%
[10]
  %Inh: 1%

## CC(C)c1ccc(O)cc1Nc1ccnc2ccc(C(F)(F)F)cc12 [GW482059]
[1]
  %Inh: 0%
[2]
  %Inh: 0%
[3]
  %Inh: 0%
[4]
  %Inh: 0%
[5]
  %Inh: 0%
[6]
  %Inh: 71%
[7]
  %Inh: 12%
[8]
  %Inh: 11%
[9]
  %Inh: 37%
[10]
  %Inh: 1%

## c1ccc(-c2ccnc3[nH]ccc23)cc1 [SB-693578]
[1]
  %Inh: 7%
[2]
  %Inh: 0%
[3]
  %Inh: 8%
[4]
  %Inh: 0%
[5]
  %Inh: 9%
[6]
  %Inh: 11%
[7]
  %Inh: 22%
[8]
  %Inh: 67%
[9]
  %Inh: 37%
[10]
  %Inh: 0%

## COc1ccc(CSc2nnc(-c3ccc4ncsc4c3)o2)cc1C(F)(F)F
[1]
  %Inh: 0%
[2]
  %Inh: 7%
[3]
  %Inh: 0%
[4]
  %Inh: 0%
[5]
  %Inh: 0%
[6]
  %Inh: 0%
[7]
  %Inh: 0%
[8]
  %Inh: 0%
[9]
  %Inh: 13%
[10]
  %Inh: 0%

## Fc1ccc(-c2nn3cccc(F)c3c2-c2ccncc2)cc1 [GW475620]
[1]
  %Inh: 0%
[2]
  %Inh: 0%
[3]
  %Inh: 32%
[4]
  %Inh: 0%
[5]
  %Inh: 12%
[6]
  %Inh: 0%
[7]
  %Inh: 15%
[8]
  %Inh: 0%
[9]
  %Inh: 2%
[10]
  %Inh: 0%

## Cc1nccc(-c2c(-c3ccc(F)cc3)ncn2CCCN2CCOCC2)n1.Cl [SB-282975]
[1]
  %Inh: 0%
[2]
  %Inh: 0%
[3]
  %Inh: 0%
[4]
  %Inh: 37%
[5]
  %Inh: 26%
[6]
  %Inh: 0%
[7]
  %Inh: 0%
[8]
  %Inh: 0%
[9]
  %Inh: 16%
[10]
  %Inh: 0%

## CNc1cc(-c2ccc3c(N)n[nH]c3c2)nc(N)n1 [GSK2224810]
[1]
  %Inh: 25%
[2]
  %Inh: 20%
[3]
  %Inh: 8%
[4]
  %Inh: 0%
[5]
  %Inh: 0%
[6]
  %Inh: 2%
[7]
  %Inh: 11%
[8]
  %Inh: 0%
[9]
  %Inh: 0%
[10]
  %Inh: 0%

## O=C(Nc1n[nH]c2nc(-c3ccco3)c(Br)cc12)C1CCN(Cc2ccccc2)C1.O=C(O)[C@H](O)[C@@H](O)C(=O)O (centres unmarked) [SB-742034]
[1]
  %Inh: 5%
[2]
  %Inh: 6%
[3]
  %Inh: 17%
[4]
  %Inh: 13%
[5]
  %Inh: 6%
[6]
  %Inh: 0%
[7]
  %Inh: 48%
[8]
  %Inh: 17%
[9]
  %Inh: 0%
[10]
  %Inh: 1%
